In the library only some 1.8% were active in any assay of this set; here they are far more common.
DUSP3 inh: inhibitors of human VHR1 phosphatase (DUSP3); P51452; recombinant VHR phosphatase, pNPP absorbance; inhibition, % at 13.3 µM; hit rate 0.52% among 290,000; AID 1654; in the data active means inhibition above about 50%
Target sequence (P51452 whole entry, looked up): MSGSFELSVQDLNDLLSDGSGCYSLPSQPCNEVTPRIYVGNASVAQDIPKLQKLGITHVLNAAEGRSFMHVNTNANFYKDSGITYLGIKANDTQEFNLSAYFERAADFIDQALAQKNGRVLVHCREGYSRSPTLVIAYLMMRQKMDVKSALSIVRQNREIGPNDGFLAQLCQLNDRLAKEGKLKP
CCHF vOTU inh-1: CCHFV vOTU protease inhibition; Pep-AMC fluorescence; inhibition, % at 11.5 µM; hit rate 0.55% among 370,000; AID 651958
Y pestis TopoI: inhibitors of Yersinia pestis topoisomerase I; Y. pestis Topo-I cleavage product accumulation, plate reader; AID 504884; hit rate 0.064% among 360,000; activity, % at 10 µM; in the data active means activity above about 50%, passing the limit was not always enough
PrPC surface inh: reduces human prion protein on the cell surface; AID 720596; inhibition, % at 13.8 µM; P04156; cell surface PrPC, TR-FRET read-out; hit rate 0.43% among 370,000; in the data active means inhibition above about 24%
Vc quorum ag: quorum light induction in luxS cqsA deficient V. cholerae. V. cholerae BH1578 lux reporter, luminescence, 6 h. activation, % at 18.7 µM. hit rate 0.16% among 350,000. AID 588436; in the data active means activation mostly above about 9.7%, no sharp cut-off
MazEF act: MazEF (E. coli) toxin RNase activation. FAM/BHQ RNA-DNA oligo cleavage fluorescence, 5 h. AID 504720. P0AE70. hit rate 0.32% among 350,000. activation, % at 20 µM; in the data active means activation above about 50%
Target sequence (P0AE70 whole entry, looked up): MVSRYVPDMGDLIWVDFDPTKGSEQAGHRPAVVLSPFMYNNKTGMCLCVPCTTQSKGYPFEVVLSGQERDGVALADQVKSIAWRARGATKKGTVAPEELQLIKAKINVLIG
CCHF vOTU inh-2: CCHFV vOTU protease inhibition, confirmation. shares compounds with CCHF vOTU inh-1. Recombinant CCHFV vOTU, Pep-AMC fluorescence. inhibition, % at 11.5 µM. hit rate 17% among 1,900. AID 686976
Large screens that a line does not name were inactive (follow-up assays come after a bar, where shown). Unless noted, no stated cut-off is given here; in the data, active means inhibition above about 30%; inactive means the rest.

Cc1ccc(S(=O)(=O)N2[C@@H](c3ccc(C(C)(C)C)cc3)C(C(=O)O)=CC[C@H]2c2ccc3c(c2)OCO3)cc1	CCHF vOTU inh-1 30 (no result: DUSP3 inh) | CCHF vOTU inh-2 inactive
COc1ccc(S(=O)(=O)Nc2cc(Sc3ncn[nH]3)c(O)c3ccccc23)cc1	CCHF vOTU inh-1 107, PrPC surface inh 57 (no result: Y pestis TopoI, Vc quorum ag, MazEF act) | CCHF vOTU inh-2 99
COc1ccc(C(NC(=O)C2CCN(CCOc3ccc(Cl)cc3)CC2)c2cccs2)cc1 (centres undefined)	none (no result: DUSP3 inh, MazEF act)
CC(C)C[C@H]1COc2cc(Br)ccc2S(=O)(=O)N1Cc1cn(Cc2ccc(Br)cc2)nn1	none (no result: DUSP3 inh, Y pestis TopoI, Vc quorum ag, MazEF act)
COc1ccc(NC(=O)C[C@H]2C(=O)N(Cc3ccccc3)C[C@@H]2CSC)cc1	none (no result: DUSP3 inh)
COc1cc(/C=C2/C(=O)N(c3ccc(C)c(C)c3)N=C2C)cc([N+](=O)[O-])c1O	none
C[C@H](O)[C@@H]1CN2CCc3c([nH]c4c(-c5ccccc5)cccc34)[C@@H]2C[C@@H]1N(C)C(=O)c1ccco1	none (no result: DUSP3 inh, Y pestis TopoI, Vc quorum ag, MazEF act)
CCc1nc2c(OCCC3CCCCC3)cccn2c1N(C=O)Cc1ccccc1	none (no result: DUSP3 inh, MazEF act)
Cc1ccc(-c2nc3ccc(Cl)cn3c2Cc2ccccc2C(F)(F)F)cc1	CCHF vOTU inh-1 32 (no result: DUSP3 inh, Y pestis TopoI, Vc quorum ag, MazEF act) | CCHF vOTU inh-2 inactive
CSc1ccc(-c2nc(CN3CCCCC3c3cccnc3)c(C)o2)cc1 (centres undefined)	CCHF vOTU inh-1 32 | CCHF vOTU inh-2 inactive
Cc1ccc(Cc2c(-c3cccc(Br)c3)nc3ccc(Cl)cn23)cc1	CCHF vOTU inh-1 40 (no result: DUSP3 inh, Y pestis TopoI, Vc quorum ag, MazEF act) | CCHF vOTU inh-2 inactive
O=C(Nc1ccc(NC(=O)C2CCCCC2)nc1)c1ccco1	none
CNc1nc(SCc2ccc(C)cc2)nc2c1CCCC2	none
CC1(Cc2ccc(C(F)(F)F)nc2)C(=O)Nc2cc(-c3ccccc3Cl)ccc21 (centres undefined)	none (no result: DUSP3 inh, MazEF act)
CC1=NN(c2ccc(C)c(C)c2)C(=O)C1C(c1cccc(O)c1)C1C(=O)N(c2ccc(C)c(C)c2)N=C1C (centres undefined)	DUSP3 inh 54, CCHF vOTU inh-1 42 | CCHF vOTU inh-2 inactive
CCNC(=O)N1CCN(c2ccc(N3CCN(C(=O)NCC)[C@@H](C)C3)c(C)c2)[C@H](C)C1	CCHF vOTU inh-1 35 (no result: DUSP3 inh, Y pestis TopoI, Vc quorum ag, MazEF act) | CCHF vOTU inh-2 inactive
NS(=O)(=O)c1ccc(NC(=O)c2cc(=O)c3ccccc3o2)cc1	none
COC(=O)[C@@]12CCCCC3=C1N(CCC3)C(=O)[C@H]2CC(=O)NCc1ccccc1	none (no result: DUSP3 inh, Y pestis TopoI, Vc quorum ag, MazEF act)
O=C1CC(N2CCOCC2)=NN1c1ccc([N+](=O)[O-])cc1	CCHF vOTU inh-1 104 | CCHF vOTU inh-2 inactive
O=C(Cn1nc(C(=O)O)c2ccccc2c1=O)Nc1cc(Cl)cc(Cl)c1	none
COc1ccc(N(C)C(=O)c2oc(=O)c3ccccc3c2-c2ccc(C)cc2)c(OC)c1	none
COc1ccccc1/C=C1/C(=O)N(c2ccccc2)N=C1C	CCHF vOTU inh-1 71 | CCHF vOTU inh-2 inactive
O=S(=O)(Cc1ccccc1)N1CCN(Cc2ccc(Br)cc2)CC1	none
CC(C)CC1C(=O)N(Cc2cn(CCC3OCCCO3)nn2)CCS(=O)(=O)N1Cc1ccc(-c2ccncc2)cc1 (centres undefined)	none (no result: DUSP3 inh)
COc1ccc(S(=O)(=O)Nc2cc(SCC(=O)O)c(O)c3ccccc23)cc1	CCHF vOTU inh-1 102 | CCHF vOTU inh-2 39
C[C@H]1[C@@H](NC(=O)C2CCOC2)CC[C@@]23CCCN2C(=O)CCC[C@@H]13 (some centres undefined)	none (no result: DUSP3 inh, CCHF vOTU inh-1, Y pestis TopoI, Vc quorum ag, MazEF act)
CCOCCCn1c(N)c(C(=O)Nc2sc3c(c2C(=O)OC)CCCC3)c2nc3ccccc3nc21	CCHF vOTU inh-1 31 | CCHF vOTU inh-2 inactive
COCCn1c(SCC(=O)Nc2cccnc2Cl)nc2ccccc2c1=O	CCHF vOTU inh-1 31 (no result: DUSP3 inh) | CCHF vOTU inh-2 inactive
COCCN(C(=O)CSc1nn(-c2ccc(F)cc2)c(=S)s1)c1c(N)n(CC(C)C)c(=O)[nH]c1=O	none (no result: DUSP3 inh)
CCOC(=O)N1CCN(c2c(N3CCN(C(=O)OCC)CC3)c(=O)c2=O)CC1	none
COc1ccc(NS(=O)(=O)c2cc(NC(=O)c3ccc(=O)[nH]n3)ccc2C)cc1	CCHF vOTU inh-1 31 (no result: DUSP3 inh) | CCHF vOTU inh-2 inactive
Nc1cc([N+](=O)[O-])ccc1N1C(=O)CCCC1=O	none
c1ccc(Cn2cc(CCOCc3ccccn3)c3ccccc32)cc1	CCHF vOTU inh-1 32 (no result: DUSP3 inh, Y pestis TopoI, Vc quorum ag, MazEF act) | CCHF vOTU inh-2 inactive
COc1ccc(O)c(C(c2c(C)[nH][nH]c2=O)c2c(C)[nH][nH]c2=O)c1	CCHF vOTU inh-1 84 | CCHF vOTU inh-2 inactive
Cc1ccc(NC(=O)CN2CCN(c3nc(-c4ccccc4)cs3)CC2)cc1C	none (no result: DUSP3 inh, Y pestis TopoI, Vc quorum ag, MazEF act)
CC1=NN(c2ccc(C)cc2C)C(=O)C1C(c1ccccc1O)C1C(=O)N(c2ccc(C)cc2C)N=C1C (centres undefined)	CCHF vOTU inh-1 44 | CCHF vOTU inh-2 inactive
Oc1ccc(C=Nc2cccc3ncccc23)c(O)c1	CCHF vOTU inh-1 44 | CCHF vOTU inh-2 inactive
FC(F)(F)c1cc(CO[C@@H]2CCCN[C@@H]2c2ccccc2)cc(C(F)(F)F)c1	CCHF vOTU inh-1 33 (no result: DUSP3 inh) | CCHF vOTU inh-2 inactive
Nc1c(C(=O)Nc2ccc3c(c2)OCCO3)nnn1Cc1ccc(Br)cc1	CCHF vOTU inh-1 31 (no result: DUSP3 inh) | CCHF vOTU inh-2 inactive
Cn1c(=O)oc2cc(S(=O)(=O)N3CCN(c4cccc(C(F)(F)F)c4)CC3)ccc21	none (no result: DUSP3 inh, Y pestis TopoI, Vc quorum ag, MazEF act)
CC1CCN(C(=O)c2ccc3c(c2NCCO)C(=O)c2ccccc2C3=O)CC1	none
COc1ccc(S[C@@H](CCN2CC[C@H](NC(=O)OCc3ccccc3)CCC2=O)c2ccccc2)cc1	CCHF vOTU inh-1 36 (no result: DUSP3 inh) | CCHF vOTU inh-2 inactive
COc1cccc(Oc2ccc(S(=O)(=O)N3CCCC3)cc2[N+](=O)[O-])c1	CCHF vOTU inh-1 34 | CCHF vOTU inh-2 inactive
CC(C)(C)c1ccc(C(=O)N2CCOC23CCCCC3)cc1	CCHF vOTU inh-1 34 (no result: DUSP3 inh, Y pestis TopoI, Vc quorum ag, MazEF act) | CCHF vOTU inh-2 inactive
CC(C)C(=O)Nc1ccc(C(=O)N/N=C/c2cc(Br)cc(Br)c2O)cc1	CCHF vOTU inh-1 32 | CCHF vOTU inh-2 inactive
COc1ccccc1/C=C/C(=C1/C(=O)N(c2ccccc2)N=C1C)c1ccc(C)cc1	none
Cc1cccc(NC2=C(NCCO)C(=O)c3ccccc3C2=O)c1	CCHF vOTU inh-1 54 | CCHF vOTU inh-2 inactive
Cc1noc(/C=C/N(C)C)c1S(=O)(=O)N1CCCC(C(=O)NCCC2=CCCCC2)C1 (centres undefined)	none
O=C(N1CCOCC1)N1CCN(c2nc(-c3ccccc3)cs2)CC1	none
CN(CCCC(=O)O)c1ccc(N=Nc2ccc([N+](=O)[O-])cc2)cc1	none (no result: DUSP3 inh)
CS(=O)(=O)N[C@@H]1C[C@@H]2O[C@@H](CO)CC[C@@H]2O[C@@H]1CCc1ccc(/C=C/c2ccccc2)cc1	none (no result: DUSP3 inh, Y pestis TopoI, Vc quorum ag, MazEF act)
CC(C)(C)OC(=O)N1CCCC(C(=O)Nc2cccc(C(=O)NCCc3ccccc3)c2)C1 (centres undefined)	none (no result: DUSP3 inh)
O=C(O)c1cc2ccccc2cc1Nc1ccccc1	none
COc1cc(C(=O)NNC(=S)NC(=O)c2ccc(Cl)cc2)cc(OC)c1OC	CCHF vOTU inh-1 30 | CCHF vOTU inh-2 inactive
CCN1C(=O)/C(=C2\C=Cc3ccccc3N2CC)SC1=S	none
COc1cccc(NC2=C(NCCO)C(=O)c3ccccc3C2=O)c1	CCHF vOTU inh-1 35 | CCHF vOTU inh-2 inactive

Bioassay records deposited in PubChem by several laboratories.
